The results in this text go back to the supplement of paper PMC11628255, “Interference of metal ions on the bioluminescent signal of firefly, Renilla, and NanoLuc luciferases in high-throughput screening assays” (Frontiers in Chemistry, 2024).

The assay deals with firefly luciferase (FLuc). The experiment in a line: residual bioluminescent signal relative to negative (DMSO) control; higher = less interference (more residual luciferase signal). The protocol:
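Purified luciferase (FLuc 10 nM + 10 uM D-luciferin; NLuc 10 pM + 10 uM furimazine; RLuc 50 pM + 2 uM coelenterazine) in 384-well plates; metal salt pre-incubated with enzyme 10 min at RT, substrate added and luminescence read after 10 min. Signal normalised to plate DMSO negative control (% N_VALUE = x/mean neg *100); triplicate wells at 0.01, 1 and 5 mM salt.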

Setting [1] is: metal salt concentration 0.01 mM, HEPES conditions (100 mM HEPES, 5 mM MgSO4, 10 uM ATP, pH 7.5).
The mark [2] stands for this setting: metal salt concentration 0.01 mM, screening conditions (0.5 mM Tris, 50 mM glycine, 0.5 mM EDTA, 5 mM MgSO4, 10 uM ATP, pH 7.6).
Setting [3] is: metal salt concentration 1 mM, HEPES conditions (100 mM HEPES, 5 mM MgSO4, 10 uM ATP, pH 7.5).
[4] abbreviates: metal salt concentration 1 mM, screening conditions (0.5 mM Tris, 50 mM glycine, 0.5 mM EDTA, 5 mM MgSO4, 10 uM ATP, pH 7.6).
The mark [5] stands for this setting: metal salt concentration 5 mM, HEPES conditions (100 mM HEPES, 5 mM MgSO4, 10 uM ATP, pH 7.5).
The mark [6] stands for this setting: metal salt concentration 5 mM, screening conditions (0.5 mM Tris, 50 mM glycine, 0.5 mM EDTA, 5 mM MgSO4, 10 uM ATP, pH 7.6).

Structures are written as SMILES. ± gives the standard deviation of the averaged measurements.

In the case of `O.O.O.O.O.O.O.O=S(=O)([O-])[O-].[Mg+2]` [magnesium sulfate], the residual bioluminescent signal stood at 78.3 ± 4.9% under setting [1]; 71.5 ± 6.5% under setting [2]; 77.4 ± 17% under setting [3]; 68 ± 5.2% under setting [4]; 55.5 ± 13% under setting [5]; 47.7 ± 6.9% under setting [6].

With `O=C([O-])[O-].[Cs+].[Cs+]` [caesium carbonate], the residual bioluminescent signal by setting is: under setting [1], 85.2 ± 14%; under setting [2], 93.8 ± 6.3%; under setting [3], 91.6 ± 14%; under setting [4], 103 ± 2.9%; under setting [5], 79.4 ± 4.7%; under setting [6], 56.2 ± 6.8%.

With `[Cl][Pt-2]([Cl])([Cl])[Cl].[K+].[K+]` [potassium tetrachloroplatinate(II)], the residual bioluminescent signal was found to be 85 ± 8% under setting [1]; 87.9 ± 6.2% under setting [2]; 3.8 ± 0.62% under setting [3]; 0.659 ± 0.66% under setting [4]; 1.09 ± 0.23% under setting [5]; 0.343 ± 0.12% under setting [6].

For `[Cl][Fe]([Cl])[Cl]` [iron(III) chloride], the residual bioluminescent signal is 15.5 ± 8.2% under setting [1]; 1.32 ± 0.63% under setting [2]; 1.09 ± 0.62% under setting [3]; 0.712 ± 0.4% under setting [4]; 1.9 ± 1.9% under setting [5]; 0.29 ± 0.046% under setting [6].

For the compound `CC#N.CC#N.CC#N.CC#N.F[B-](F)(F)F.[Cu+]` [tetrakis(acetonitrile)copper(I) tetrafluoroborate], the residual bioluminescent signal by setting is: under setting [1], 0.543 ± 0.23%; under setting [2], 115 ± 2.9%; under setting [3], 0.407%; under setting [4], 0.474 ± 0.16%; under setting [5], 0.679 ± 0.47%; under setting [6], 0.422 ± 0.36%.

With `[Cl][Fe][Cl]` [iron(II) chloride], the residual bioluminescent signal was 28.9 ± 6.8% under setting [1]; 108 ± 1.6% under setting [2]; 1.76 ± 0.23% under setting [3]; 0.343 ± 0.046% under setting [4]; 0.814 ± 0.7% under setting [5]; 0.369 ± 0.091% under setting [6].

As to `O=S(=O)([O-])[O-].[Mn+2]` [manganese(II) sulfate], the residual bioluminescent signal by setting is: under setting [1], 85 ± 11%; under setting [2], 82.6 ± 4.7%; under setting [3], 80.6 ± 12%; under setting [4], 77.1 ± 3.5%; under setting [5], 79.4 ± 13%; under setting [6], 57.4 ± 8.1%.
